A short description of assay [1]: qHTS assay to identify small molecule antagonists of the glucocorticoid receptor (GR) signaling pathway - cell viability counter screen (AID 720693). Further: nearly all actives have a fitted effect of over 55% in size. Further: potency means the concentration at half of the fitted maximal effect.
A short description of assay [2]: qHTS assay for identifying genotoxic compounds that show differential cytotoxicity against isogenic chicken DT40 cell lines with known DNA damage response pathways - wild type cell line (AID 743012). Further: nearly all actives have a fitted effect of over 60% in size. Further: potency means the concentration at half of the fitted maximal effect. Put shortly:
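Viability by ATP luminescence (CellTiter-Glo, 30 min RT) after 40 h compound treatment at 37 C/5% CO2, using 300 parental DNA repair-proficient DT40 cells per well.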
On the technique in general: Quantitative high-throughput screening tests each substance at several concentrations.

Assay [3] in a line: qHTS assay for identifying genotoxic compounds that show differential cytotoxicity against isogenic chicken DT40 cell lines with known DNA damage response pathways - Rev3 mutant cell line (AID 743014). Further: nearly all actives have a fitted effect of over 55% in size. Further: potency means the concentration at half of the fitted maximal effect.
Assay [4] in a line: qHTS assay for identifying genotoxic compounds that show differential cytotoxicity against isogenic chicken DT40 cell lines with known DNA damage response pathways - Rad54/Ku70 mutant cell line (AID 743015). Further: nearly all actives have a fitted effect of over 60% in size. Further: potency means the concentration at half of the fitted maximal effect.
A short description of assay [5]: qHTS assay to identify small molecule antagonists of the androgen receptor (AR) signaling pathway - cell viability counter screen (AID 743033; further: nearly all actives have a fitted effect of over 45% in size).
Assay [6] can be described thus: qHTS assay to identify small molecule antagonists of the androgen receptor (AR) signaling pathway using the MDA cell line - cell viability counter screen (AID 743041; further: nearly all actives have a fitted effect of over 45% in size; further: potency means the concentration at half of the fitted maximal effect). Put shortly:
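qHTS viability read-out; MDA-kb2 AR-luc; R1881-stimulated; 16 h exposure at 37C, 0% CO2; CellTiter-Fluor, 30 min; fluorescence intensity.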

A short description of assay [7]: qHTS assay to identify small molecule antagonists of the thyroid receptor (TR) signaling pathway - cell viability counter screen (AID 743064). Further: nearly all actives have a fitted effect of over 50% in size. Further: potency means the concentration at half of the fitted maximal effect. The method, boiled down: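 Fluorescence from CellTiter-Fluor, added after 23.5 h exposure at 37 °C, reported viability of GH3.TRE-Luc cells co-treated with compound and 1 nM T3. Measured in the same wells as the luciferase TR readout.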

A short description of assay [8]: qHTS assay to identify small molecule antagonists of the thyroid receptor (TR) signaling pathway (AID 743065). Further: nearly all actives have a fitted effect of over 55% in size. Further: potency means the concentration at half of the fitted maximal effect. The method, boiled down: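 GH3.TRE-Luc rat pituitary cells carrying two TR response elements driving luciferase were plated for 4 h, given compound plus 1 nM T3 (final), and incubated 23.5 h at 37 C. ONE-Glo luminescence measured reporter inhibition; CellTiter-Fluor fluorescence tracked cytotoxicity.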

Assay [9] relates to thyroid hormone receptor (rat, GH3 cells). Kind of assay: qHTS assay to identify small molecule agonists of the thyroid receptor (TR) signaling pathway (AID 743066; calls by dose curve).
The target in assay [10] is Estrogen receptor (Homo sapiens) (UniProt P03372). As to the kind of experiment: qHTS assay to identify small molecule antagonists of the estrogen receptor alpha (ER-alpha) signaling pathway (AID 743069; active means well fitted curve in the direction sought with a large enough effect in the signal ratio in the repeat runs, not every such curve was filed as active; the % refers to the signal ratio). Put shortly:
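Screening used a UAS-driven beta-lactamase reporter integrated into HEK293 cells expressing ER-alpha, stimulated with 17beta-estradiol alongside test compounds over 18 hr at 37C; signal came from LiveBLAzer B/G FRET fluorescence.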

A short description of assay [11]: qHTS assay to identify small molecule antagonists of the estrogen receptor alpha (ER-alpha) signaling pathway - cell viability counter screen (AID 743074; calls by dose curve; further: nearly all actives have a fitted effect of over 45% in size).
In assay [12] the target is Estrogen receptor (Homo sapiens) (UniProt P03372). As to the kind of experiment: qHTS assay to identify small molecule agonists of the estrogen receptor alpha (ER-alpha) signaling pathway (AID 743075; calls by dose curve; further: potency means the concentration at half of the fitted maximal effect).
Sequence of Estrogen receptor (Homo sapiens) (P03372 whole entry, looked up): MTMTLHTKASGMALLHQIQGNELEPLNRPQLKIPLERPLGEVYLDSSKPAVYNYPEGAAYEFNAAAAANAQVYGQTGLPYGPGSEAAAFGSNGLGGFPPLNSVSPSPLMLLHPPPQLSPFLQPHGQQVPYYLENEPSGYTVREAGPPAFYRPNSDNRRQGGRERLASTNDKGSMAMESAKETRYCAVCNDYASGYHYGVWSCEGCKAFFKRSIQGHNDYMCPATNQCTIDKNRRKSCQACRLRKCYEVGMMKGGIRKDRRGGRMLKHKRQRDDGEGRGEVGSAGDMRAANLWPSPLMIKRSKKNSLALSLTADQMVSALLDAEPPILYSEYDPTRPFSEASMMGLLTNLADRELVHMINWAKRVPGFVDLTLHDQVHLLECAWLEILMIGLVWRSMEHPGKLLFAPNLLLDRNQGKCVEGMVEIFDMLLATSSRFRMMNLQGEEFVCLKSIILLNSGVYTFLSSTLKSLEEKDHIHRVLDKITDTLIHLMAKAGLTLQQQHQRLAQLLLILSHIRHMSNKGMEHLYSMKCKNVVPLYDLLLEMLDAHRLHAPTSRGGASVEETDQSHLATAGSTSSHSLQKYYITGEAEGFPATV
Assay [13] has the same target. As to the kind of experiment: qHTS assay to identify small molecule agonists of the estrogen receptor alpha (ER-alpha) signaling pathway using the BG1 cell line (AID 743079). Further: nearly all actives have a fitted effect of over 20% in size. Further: potency means the concentration at half of the fitted maximal effect.
The nature of assay [14]: qHTS assay to identify small molecule antagonists of the estrogen receptor alpha (ER-alpha) signaling pathway using the BG1 cell line - cell viability counter screen (AID 743081).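 Further: compound given together with 17beta-estradiol as the ER stimulus; nearly all actives have a fitted effect of over 45% in size.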 Further: potency means the concentration at half of the fitted maximal effect.
The next assay concerns the target Aromatase (Homo sapiens) (UniProt P11511). As to the kind of experiment: qHTS assay to identify aromatase inhibitors (AID 743083). Further: series mostly up to about 70 µM; nearly all actives have a fitted effect of over 55% in size.
Assay [15] can be described thus: qHTS assay to identify small molecule antagonists of the estrogen receptor alpha (ER-alpha) signaling pathway using the BG1 cell line (AID 743080; calls by dose curve;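 further: BG1 cells stimulated with 17beta-estradiol alongside compound; nearly all actives have a fitted effect of over 25% in size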; further: potency means the concentration at half of the fitted maximal effect). The method, boiled down:
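Readout is ONE-Glo luminescence, taken 30 min at room temperature after reagent addition, preceded by a CellTiter-Fluor viability read; BG1-Luc-4E2 cells had received compound and 17beta-estradiol for 21.5 h at 37 C.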

Each structure is given as a SMILES string. Several values for one entry are separate records, joined by “and”; a condition that tells them apart may be missing. Identical values can stand only once. Inconclusive results are not listed. Some structures have more than one record in an assay (separate samples or runs), and their calls can disagree. Activity calls are given as the source filed them. Unless noted, the call rests on the fitted dose curve; in most records, active means well fitted curve in the direction sought with a large enough effect in the repeat runs; inconclusive means weak or mixed curves; inactive means no such curve, though single readings can be large; an effect the other way counts as inactive or inconclusive.

Sequence of Aromatase (Homo sapiens) (P11511 whole entry, looked up): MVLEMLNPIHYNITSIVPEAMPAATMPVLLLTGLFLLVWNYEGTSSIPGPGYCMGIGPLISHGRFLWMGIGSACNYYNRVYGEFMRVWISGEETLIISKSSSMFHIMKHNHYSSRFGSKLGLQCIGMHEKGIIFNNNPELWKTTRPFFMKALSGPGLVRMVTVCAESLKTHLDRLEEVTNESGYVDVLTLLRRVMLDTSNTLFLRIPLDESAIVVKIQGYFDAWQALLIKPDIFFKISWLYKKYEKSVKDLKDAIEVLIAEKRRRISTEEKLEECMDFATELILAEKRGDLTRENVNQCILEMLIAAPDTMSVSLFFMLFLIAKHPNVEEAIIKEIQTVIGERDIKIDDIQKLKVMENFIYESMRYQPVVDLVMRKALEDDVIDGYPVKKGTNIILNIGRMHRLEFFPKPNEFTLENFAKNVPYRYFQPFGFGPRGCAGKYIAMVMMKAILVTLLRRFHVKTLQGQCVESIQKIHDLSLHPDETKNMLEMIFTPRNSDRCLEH

`Cc1ccc(O)c(-n2nc3ccccc3n2)c1`: the Potency result in assay [1], in assay [2], in [3], in [6], in assay [7] and in assay [8] was “inactive” each time. Moreover, the Potency entry (in assay [10]; in assay [14]; with Aromatase (Homo sapiens)) was “inactive” throughout. In addition, the Potency was 26.6 µM (active) and inactive in assay [4]; “inactive and 11 µM [activator] (active)” in [12]; 5.96 µM (active) and 17.1 µM (active) and 3.86 µM (active) in assay [13]. Also, the outcome in [5], in [9] and in assay [11] was inactive.
`CO[C@H]1C=CO[C@@]2(C)Oc3c(C)c(O)c4c(O)c(c(/C=N/N5CCN(C)CC5)c(O)c4c3C2=O)NC(=O)/C(C)=C\C=C[C@H](C)[C@H](O)[C@@H](C)[C@@H](O)[C@@H](C)[C@H](OC(C)=O)[C@@H]1C`: the Potency result (in assay [1]; in [8]; with Aromatase (Homo sapiens)) was “inactive” in each case. The Potency in assay [2] was 21.1 µM (active) and 31 µM (active); in [3] it was 29.8 µM (active) and 24.6 µM (active); in [4], 26.6 µM (active) and 15.5 µM (active); in [6], 26.6 µM (active); in assay [7], 26.6 µM (active) and 34.8 µM (active); in [14], 23.7 µM (active) and 34.8 µM (active). Further, the outcome in assay [5], in [9] and in assay [11] was inactive.
For the molecule `O=C1CCCCCN1`, the Potency result in assay [1], in [2], in assay [3], in assay [4], in assay [6] and in assay [7] was “inactive” in each case. Also, the Potency entry (in [8]; in assay [14]; with Aromatase (Homo sapiens)) was “inactive” in each case. The call in [5], in assay [9] and in assay [11] was inactive.
`CCOCCO`: the Potency entry in assay [1], in assay [2], in assay [3], in [4], in [6] and in assay [7] was “inactive” in each case. The Potency entry (in assay [8]; in [14]; with Aromatase (Homo sapiens)) was “inactive” throughout. Besides, the call in assay [5], in assay [9] and in assay [11] was inactive.
For the molecule `CC1(C)O[C@@H]2[C@@H](CO[C@@]3(COS(N)(=O)=O)OC(C)(C)O[C@@H]23)O1`, the Potency result in [1], in assay [2], in assay [3], in assay [4], in assay [6] and in assay [7] was “inactive” in each case. Also, the Potency entry in assay [8], in assay [10], in assay [12], in [13], in assay [15] and in [14] was “inactive” throughout. Further, the Potency entry with Aromatase (Homo sapiens) is “inactive”. In addition, the call in assay [5], in [9] and in assay [11] was inactive.
In the case of `CCCCCCCCCCCCCCCCCC(=O)OCC(O)CO` (stereo not given), the Potency result in assay [1], in assay [2], in [3], in assay [4], in assay [6] and in assay [7] was “inactive” in each case. Moreover, the Potency result in assay [8], in [10], in [12], in assay [13], in assay [15] and in assay [14] was “inactive” each time. The Potency result with Aromatase (Homo sapiens) was “inactive”. Moreover, the molecule was called inactive in assay [5], in [9] and in assay [11].
Turning to `CC(C)(C)CC(C)(C)c1ccc(O)c(-n2nc3ccccc3n2)c1`, the Potency in assay [1] was 49.7 µM (active); in assay [7], 26.6 µM (active) and 30.6 µM (active); in assay [8] it was 21.1 µM (active) and 62 µM (active) and 27.3 µM (active); in assay [15], “inactive and 61.1 µM (active)”. The Potency entry in assay [2], in [3], in assay [4], in assay [6], in assay [10] and in assay [12] was “inactive” in each case. Further, the Potency result (in assay [13]; in assay [14]; with Aromatase (Homo sapiens)) was “inactive” in each case. In addition, the call in assay [5], in assay [9] and in assay [11] was inactive.
Consider `OCCCc1ccccc1`, for which the Potency result in assay [1], in assay [2], in assay [3], in assay [4], in assay [6] and in [7] was “inactive” in each case. The Potency entry in assay [8], in [10], in assay [12], in assay [13], in assay [15] and in assay [14] was “inactive” in each case. In addition, the Potency result in the assay with Aromatase (Homo sapiens) is “inactive”. Also, the call in [5], in assay [9] and in [11] was inactive.

The record behind these values is PubChem BioAssay (Tox21).
